Laboratory results taken from PubChem BioAssay (Tox21).
Inconclusive results are not listed. Active and inactive are the calls of the source. Calls come from the whole dose curve; as a rule, active = well fitted curve in the direction sought with a large enough effect in the repeat runs; inconclusive = weak or mixed curves; inactive = no such curve, though single readings can be large; an effect the other way counts as inactive or inconclusive.

Legend:
[1] = qHTS RealTime-Glo MT Cell Viability Assay in HepG2 cells - 40 hour (AID 1224870); note: nearly all actives have a fitted effect of over 50% in size
Outline: (§1)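 HepG2 cells mixed with RealTime-Glo MT reagents (NanoLuc plus cell-permeant prosubstrate) were seeded at 600 cells/well, incubated 5 h at 37 C/5% CO2, then pinned with compounds in DMSO; nonlytic luminescence tracked viability during 40 h treatment.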

[2] = A CellTox Green Cytotoxicity Assay to monitor cytotoxicity in HEK293 cells - 40 hour (AID 1224871); note: nearly all actives have a fitted effect of over 45% in size
Outline: (§2)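 Seeding of HEK293 cells together with cytotoxicity dye preceded a 5 h incubation at 37 C/5% CO2. Test compounds in DMSO were then added and fluorescence monitored across 40 h.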

[3] = qHTS RealTime-Glo MT Cell Viability Assay in HEK293 cells - 16 hour (AID 1224872); note: top concentration of the series differs between compounds; nearly all actives have a fitted effect of over 50% in size
Outline: (§3)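 Tox21 10K qHTS, HEK293, 600 cells/well, RealTime-Glo reagent co-dispensed with cells; 5 h preincubation, compound by pintool, 37 C, luminescence at 0–40 h.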

[4] = qHTS RealTime-Glo MT Cell Viability Assay in HepG2 cells - 8 hour (AID 1224873); note: nearly all actives have a fitted effect of over 55% in size
Outline: as §1

[5] = qHTS RealTime-Glo MT Cell Viability Assay in HEK293 cells - 40 hour (AID 1224874); details: RealTime-Glo luminescence; max response: active compounds read low; note: nearly all actives have a fitted effect of over 50% in size
Outline: (§4)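 Tox21 screen in HEK293 using RealTime-Glo MT chemistry, with cells and reagent co-dispensed. Luminescence proportional to viable cell number was captured at intervals during 40 h compound exposure at 37 C.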

[6] = A CellTox Green Cytotoxicity Assay to monitor cytotoxicity in HEK293 cells - 24 hour (AID 1224875); note: series mostly up to about 77 µM; nearly all actives have a fitted effect of over 45% in size
Outline: as §2

[7] = A CellTox Green Cytotoxicity Assay to monitor cytotoxicity in HepG2 cells - 16 hour (AID 1224876); note: nearly all actives have a fitted effect of over 45% in size
Outline: (§5)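 Nonlytic assay: viable cells exclude the dye, so fluorescence scales with cell death. HepG2 at 600 cells/well, compounds added after 5 h, signal read across 40 h.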

[8] = qHTS RealTime-Glo MT Cell Viability Assay in HepG2 cells - 32 hour (AID 1224877); note: nearly all actives have a fitted effect of over 55% in size
Outline: (§6)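 Cells + NanoLuc/prosubstrate dispensed (600 cells/well) → 5 h at 37 C/5% CO2 → compounds in DMSO transferred → 40 h incubation at 37 C, luminescence read at 0, 8, 16, 24, 32, 40 h.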

[9] = A CellTox Green Cytotoxicity Assay to monitor cytotoxicity in HepG2 cells - 24 hour (AID 1224878); note: nearly all actives have a fitted effect of over 45% in size
Outline: as §5

[10] = A CellTox Green Cytotoxicity Assay to monitor cytotoxicity in HepG2 cells - 40 hour (AID 1224879); note: nearly all actives have a fitted effect of over 40% in size
Outline: as §5

[11] = qHTS RealTime-Glo MT Cell Viability Assay in HEK293 cells - 0 hour (AID 1224880)
Outline: as §4

[12] = A CellTox Green Cytotoxicity Assay to monitor cytotoxicity in HEK293 cells - 32 hour (AID 1224881); note: nearly all actives have a fitted effect of over 40% in size
Outline: as §2

[13] = A CellTox Green Cytotoxicity Assay to monitor cytotoxicity in HepG2 cells - 0 hour (AID 1224882); note: nearly all actives have a fitted effect of over 35% in size
Outline: as §5

[14] = A CellTox Green Cytotoxicity Assay to monitor cytotoxicity in HepG2 cells - 32 hour (AID 1224883); note: nearly all actives have a fitted effect of over 50% in size
Outline: as §5

[15] = A CellTox Green Cytotoxicity Assay to monitor cytotoxicity in HEK293 cells - 8 hour (AID 1224884); note: nearly all actives have a fitted effect of over 35% in size
Outline: as §2

[16] = qHTS RealTime-Glo MT Cell Viability Assay in HEK293 cells - 24 hour (AID 1224886)
Outline: as §3

[17] = qHTS RealTime-Glo MT Cell Viability Assay in HEK293 cells - 8 hour (AID 1224887)
Outline: as §4

[18] = A CellTox Green Cytotoxicity Assay to monitor cytotoxicity in HEK293 cells - 16 hour (AID 1224888); note: nearly all actives have a fitted effect of over 35% in size
Outline: as §2

[19] = qHTS RealTime-Glo MT Cell Viability Assay in HepG2 cells - 0 hour (AID 1224889); note: nearly all actives have a fitted effect of over 50% in size
Outline: as §6

[20] = qHTS RealTime-Glo MT Cell Viability Assay in HepG2 cells - 16 hour (AID 1224885); note: nearly all actives have a fitted effect of over 50% in size
Outline: as §6
% is set by controls: 0 for no effect and ±100 for the full control effect.

N#Cc1ccc(Cl)cc1
inactive: Potency [1] | Potency [2] | Potency [3] | Potency [4] | max response [5] 2.27% | Potency [6] | Potency [7] | Potency [8] | Potency [9] | Potency [10] | Potency [11] | Potency [12] | Potency [13] | Potency [14] | Potency [15] | Potency [16] | Potency [17] | Potency [18] | Potency [19]

O=Cc1ccc(Cl)cc1Cl
inactive: Potency [1] | Potency [2] | Potency [3] | Potency [4] | max response [5] -1.06% | Potency [6] | Potency [7] | Potency [8] | Potency [9] | Potency [10] | Potency [11] | Potency [12] | Potency [13] | Potency [14] | Potency [20] | Potency [16] | Potency [17] | Potency [18] | Potency [19]

ClCc1cccc(Cl)c1
inactive: Potency [1] | Potency [2] | Potency [3] | Potency [4] | max response [5] -0.225% | Potency [6] | Potency [7] | Potency [8] | Potency [9] | Potency [10] | Potency [11] | Potency [12] | Potency [13] | Potency [15] | Potency [20] | Potency [16] | Potency [17] | Potency [18]

CO[C@@H]1[C@H](OC(=O)NC(=O)CCl)CC[C@]2(CO2)[C@H]1[C@@]1(C)O[C@@H]1CC=C(C)C
inactive: activity change, negative = cytotoxic [1] 0.252% [at 15.8 µM] | cytotoxicity increase [2] -0.615% [at 15.8 µM] | activity change, negative = cytotoxicity [3] 13.2% [at 15.8 µM] | viability change, negative = cytotoxic [4] -0.3% [at 15.8 µM] | max response [5] 1.55% | activity change [6] -10.2% [at 15.8 µM, active compounds read high] | cytotoxicity increase [7] -3.75% [at 15.8 µM] | cytotoxicity [9] -1.01% [at 15.8 µM] | cytotoxicity increase [10] -2% [at 15.8 µM] | activity change, negative = cytotoxicity [11] 1.11% [at 15.8 µM] | cytotoxicity increase [12] -3.65% [at 15.8 µM] | cytotoxicity [13] 1.46% [at 15.8 µM] | cytotoxicity increase [14] -1.39% [at 15.8 µM] | cytotoxicity increase [15] -6.32% [at 15.8 µM] | activity change, negative = cytotoxic [20] 1.78% [at 15.8 µM] | activity change, negative = cytotoxicity [16] 14.6% [at 15.8 µM] | activity change, negative = cytotoxicity [17] 6.68% [at 15.8 µM] | activity change [18] -10.6% [at 15.8 µM, active compounds read high]

CCOc1nc(F)cc2nc(S(=O)(=O)Nc3c(Cl)cccc3Cl)nn12
inactive: Potency [1] | Potency [2] | Potency [3] | Potency [4] | max response [5] 30.5% | Potency [6] | Potency [7] | Potency [8] | Potency [9] | Potency [10] | Potency [12] | Potency [13] | Potency [14] | Potency [15] | Potency [20] | Potency [16] | Potency [17] | Potency [18]

OCCCBr
inactive: Potency [1] | Potency [2] | Potency [3] | Potency [4] | max response [5] -0.927% | Potency [6] | Potency [7] | Potency [8] | Potency [9] | Potency [10] | Potency [11] | Potency [12] | Potency [13] | Potency [20] | Potency [16] | Potency [17]

c1cc2ccc3cccc4ccc(c1)c2c34
inactive: Potency [1] | Potency [2] | Potency [3] | Potency [4] | max response [5] -0.186% | Potency [6] | Potency [7] | Potency [8] | Potency [9] | Potency [11] | Potency [12] | Potency [13] | Potency [16] | Potency [17] | Potency [18]

C=CCC1([C@H](C)CCC)C(=O)NC(=O)NC1=O
inactive: Potency [1] | Potency [2] | Potency [3] | Potency [4] | max response [5] -11.9% | Potency [6] | Potency [7] | Potency [9] | Potency [10] | Potency [11] | Potency [12] | Potency [13] | Potency [14] | Potency [20] | Potency [16] | Potency [17] | Potency [18]

ClCC(Br)CBr (centres undefined)
inactive: Potency [1] | Potency [2] | Potency [3] | Potency [4] | max response [5] 14.6% | Potency [6] | Potency [7] | Potency [9] | Potency [10] | Potency [11] | Potency [12] | Potency [13] | Potency [14] | Potency [15] | Potency [20] | Potency [16] | Potency [17] | Potency [18] | Potency [19]

CCOP(=S)(OCC)Oc1cc(Cl)c(Br)cc1Cl
inactive: Potency [1] | Potency [2] | Potency [3] | Potency [4] | max response [5] -15.7% | Potency [6] | Potency [7] | Potency [8] | Potency [9] | Potency [10] | Potency [11] | Potency [12] | Potency [13] | Potency [15] | Potency [17] | Potency [18] | Potency [19]

BrCCCCBr
inactive: Potency [1] | Potency [2] | Potency [3] | Potency [4] | max response [5] 17.9% | Potency [6] | Potency [7] | Potency [8] | Potency [9] | Potency [10] | Potency [11] | Potency [12] | Potency [13] | Potency [20] | Potency [16] | Potency [17] | Potency [18]

C=CCN1CC[C@]23c4c5ccc(O)c4O[C@H]2C(=O)CC[C@@]3(O)[C@H]1C5
inactive: Potency [1] | Potency [2] | Potency [3] | Potency [4] | max response [5] -0.323% | Potency [6] | Potency [7] | Potency [9] | Potency [10] | Potency [11] | Potency [12] | Potency [13] | Potency [14] | Potency [15] | Potency [16] | Potency [17] | Potency [18]

COc1cc(Cl)c(OC)cc1Cl
inactive: Potency [1] | Potency [2] | Potency [3] | Potency [4] | max response [5] 1.87% | Potency [6] | Potency [7] | Potency [9] | Potency [10] | Potency [11] | Potency [12] | Potency [13] | Potency [14] | Potency [20] | Potency [16] | Potency [17] | Potency [18]

ClCc1ccccc1
inactive: Potency [1] | Potency [2] | Potency [3] | Potency [4] | max response [5] 2.64% | Potency [6] | Potency [7] | Potency [9] | Potency [10] | Potency [11] | Potency [12] | Potency [13] | Potency [14] | Potency [15] | Potency [16] | Potency [17] | Potency [18] | Potency [19]

CN1C(=O)NC(=O)C(C)(C2=CCCCC2)C1=O (centres undefined)
inactive: Potency [1] | Potency [2] | Potency [3] | Potency [4] | max response [5] 11.8% | Potency [6] | Potency [7] | Potency [9] | Potency [10] | Potency [11] | Potency [12] | Potency [13] | Potency [14] | Potency [15] | Potency [20] | Potency [16] | Potency [17] | Potency [18] | Potency [19]
